These results are taken from ChEMBL document CHEMBL4513216, “Probing the Open Global Health Chemical Diversity Library for Multistage-Active Starting Points for Next-Generation Antimalarials” (ACS Infect Dis, 2020).

Screen size: about 68,000 compounds; about 2,700 (4%) showed an effect of 50% or more. For the sample, strong results were picked, then their nearest neighbours and some compounds at random.

The experiment concerns Plasmodium berghei. Put plainly: Screen against P. berghei liver stage (PbLuc), transformed with Luciferase, at 2uM. It is filed as functional, HepG2. To be noted: tested at 2 uM.
For `Cc1csc(N2CCN(Cc3ccccn3)CC2C)n1` (centres undefined), the INHIBITION is on record as -13.94%.
In the case of `Cc1nn(C)c(Cl)c1C1CCCN1C(=O)c1ccc(O)nc1` (centres undefined), the INHIBITION is recorded as -36.73%.
For the compound `O=S1(=O)c2ccccc2C2(CCN(Cc3cccnc3)C2)N1CC1CC1` (centres undefined), the INHIBITION is on record as 30.39%.
The figure for `O=C1NCCO[C@H]2CN(C(=O)CCc3ccccc3Cl)CC[C@@H]12` is 46.58%; for `COCC[C@]1(O)CCN(S(=O)(=O)c2ccc(C)cc2OC)C[C@H]1C` it is 69.67%; for `O=C1CN(C(=O)c2cccc(OCc3cscn3)c2)CCN1` it is -7.02%.
On to `COc1cccc(C(O)CNC(=O)CC2CCCCC2)c1` (centres undefined), for which the INHIBITION is reported as 51.96%.
Turning to `Cc1ccccc1C(=O)Nc1ccc(OC2CCN(C)CC2)cc1`, the INHIBITION is 37.87%.
In the case of `Cc1cc(C(=O)N2CC[C@H]3C[C@H](c4ccncn4)O[C@@H]3C2)c(C)[nH]1`, the INHIBITION is listed as -16.33%.
On to `CNc1cc(C2CCCN2C(=O)CCc2ccccc2F)ccn1` (centres undefined), for which the INHIBITION is listed as -34.8%.
`N#Cc1cccc(S(=O)(=O)N2CCCCC2CCN2CCCC2)c1` (centres undefined): the INHIBITION is -8.84%.
On to `O=C(Cn1cnnn1)NCC1(O)CCCc2ccccc21` (centres undefined), for which the INHIBITION came to -4.62%.
In the case of `O=C(Nc1ccc(F)cc1F)N(CCC(F)(F)F)C[C@H](O)CO`, the INHIBITION worked out at 66.83%.
Consider `CC(C(=O)NC1CCN(C)CC1)n1nc(C(F)(F)F)c(Cl)c1C1CC1` (centres undefined), for which the INHIBITION is listed as -4.77%.
Take `O=C(CN1CC(c2ccccc2)CC1=O)NCc1cc2n(n1)CCNC2` (centres undefined): the INHIBITION is 66.18%.
Regarding `COCC(=O)N1C[C@H]2CNC[C@@]2(C(=O)NCc2cc(C)n[nH]2)C1`, the INHIBITION is 40.51%.
On to `O=C(CC1COCCN1)N1CCC2(CCc3ccccc32)CC1` (centres undefined), for which the INHIBITION was 50.32%.
In the case of `CCC(CC)n1nc(C)cc1NC(=O)C1CCOC1` (centres undefined), the INHIBITION came to -3.87%.
As for `Cc1nc(CN(C)C2CCN(CCCc3ccccc3)C2)no1` (centres undefined), the INHIBITION is on record as 16.25%.
With `c1ccc(CCCN2CCCC2Cn2cncn2)cc1` (centres undefined), the INHIBITION turned out to be 1.63%.
As to `CCOC(=O)NC(CNC(=O)c1cn(C)cn1)CC(C)C` (centres undefined), the INHIBITION is listed as 60.9%.
With `NCCO[C@H]1C[C@@H](O)C12CCN(Cc1c(F)cccc1F)CC2`, the INHIBITION is 2.9%.
Turning to `CNc1cncc(C2CCN(C(=O)c3coc(C)n3)CC2)n1`, the INHIBITION is given as -16.56%.
For the compound `O=C(CCC1CCCC1)N1CCC(c2cc3ncccc3c(O)n2)CC1`, the INHIBITION worked out at 22.39%.
In the case of `CN1CCN(CC2(O)CCCN(C(=O)Cc3cccc(O)c3)CC2)CC1` (centres undefined), the INHIBITION was 12.6%.
With `CC1CCN(C(=O)CSCCN2CCOCC2)CC1`, the INHIBITION is reported as 8.64%.
The figure for `CCS(=O)(=O)c1ccc(N2CCC(NC(C)=O)CC2)cc1` is -0.54%.
With `COc1c(CNCc2ccc(C(=O)N3CCCC3)cc2)c(C)nn1C`, the INHIBITION is reported as -36.39%.
Consider `O=C(c1cccc(-n2cccn2)c1)N1CCOC(CCO)C1` (centres undefined), for which the INHIBITION is reported as 62.51%.
The result for `Cc1cccc(C(=O)N2CC(=O)N(c3ccccc3Cl)CC2C)n1` (centres undefined) reads 6.75%.
Regarding `COCc1nnc(-c2cccc(C(=O)N(C(C)C)C3CCC3)c2)o1`, the INHIBITION amounted to 21.97%.
Take `CCc1ncncc1C(=O)Nc1ccc2ccn(CCN(C)C)c2c1`: the INHIBITION is 38.87%.
Turning to `Cc1ccc(CN2CCn3cc(CN4CCN(C)CC4)nc3C2)cc1`, the INHIBITION amounted to 18.32%.
As to `Cc1ccc(CN2CCC3(CC2)C(=O)NCCN3CC2CC2)o1`, the INHIBITION stood at 8.62%.
`CSCCCN1C(=O)CC[C@H]2CN(Cc3ncc[nH]3)CC[C@H]21`: the INHIBITION was 27.5%.
For the compound `CCn1c(CC2CCN(C(=O)c3cc(C(C)C)nn3C)CC2)n[nH]c1=O`, the INHIBITION is 32.26%.
Consider `Cc1ccc(C(=O)NCCNC(=O)c2cncnc2C(C)C)cc1F`, for which the INHIBITION came out at 57.34%.
Take `Oc1cc(C2CCCN(Cc3cccs3)C2)nc(-c2ccccn2)n1` (centres undefined): the INHIBITION is 30.29%.
For the compound `Cc1ccc(C(=O)NCCN2CCOCC2)cc1N(C)S(C)(=O)=O`, the INHIBITION was determined as 70.2%.
Consider `COc1ccnc(N2CCN(Cc3ncc(-c4ccccc4)o3)CC2)n1`, for which the INHIBITION was found to be -41.69%.
Take `COc1cccc(CN(C)Cc2ccc(C#N)cc2)c1OC`: the INHIBITION is 10.52%.
For the compound `CCN(C(=O)Nc1nccs1)C(C)c1cccc(O)c1` (centres undefined), the INHIBITION was -81.27%.
With `Cc1nc(Nc2ncc(C)s2)cc(C2CCCN2)n1` (centres undefined), the INHIBITION is reported as -30.88%.
With `CCN(CC)Cc1ccc(C(=O)N2CCN(CC(C)O)CC2)o1` (centres undefined), the INHIBITION is recorded as 21.12%.
The result for `CC(C)c1cc(C(=O)N2CCc3nc(C4CCCN4)ncc3C2)cs1` (centres undefined) reads 67.83%; that for `CSc1ccc(C(=O)C2CCCN(C(=O)Cn3cnnn3)C2)cc1` (centres undefined), 41.68%; that for `CCn1cnnc1C1CCN(C(=O)COc2ccccc2OC)CC1`, -16.51%.
Take `CCn1nc(C)c2nc(C(C)C)nc(NCCCn3cccn3)c21`: the INHIBITION was -25.67%.
As to `O=C(C1CCCO1)N1CCC2(CC1)COCCN(Cc1ccncc1)C2` (centres undefined), the INHIBITION was found to be -66.98%.
`O=C1CC(c2ccc(O)cc2)c2sc(C(=O)O)c(-c3ccccc3)c2N1` (centres undefined): the INHIBITION amounted to 20.4%.
The figure for `Cc1ccc(C)c2c1NC(=O)C2CC(=O)O` (centres undefined) is 42.8%; for `CC(C)NC(=O)c1nnn(-c2cccc(C(F)(F)F)c2)c1N` it is 50.54%.
`CC(C)Cc1nc(CN2CCOC(Cn3cncn3)C2)no1` (centres undefined): the INHIBITION is reported as 40.17%.
Consider `COC(=O)[C@@H]1Cc2ncn(C)c2CN1S(=O)(=O)Cc1ccccc1`, for which the INHIBITION is recorded as 26.55%.
